Rows were chosen to be rich in hits. Some 2.4% of all compounds tested hit in one or more screens of this group.
D2 PAM-1: potentiates the human D2 dopamine receptor allosterically | P14416 | DiscoveRx D2 beta-arrestin cells, luminescence, 90 min; 100% = 57 uM dopamine signal | potentiation, % (concentration not given with the values) | 360,000 tested, 0.23% active; in the data active = potentiation above about 50%; inconclusive = mostly about 30% to 49%
Target sequence (P14416 whole entry, looked up): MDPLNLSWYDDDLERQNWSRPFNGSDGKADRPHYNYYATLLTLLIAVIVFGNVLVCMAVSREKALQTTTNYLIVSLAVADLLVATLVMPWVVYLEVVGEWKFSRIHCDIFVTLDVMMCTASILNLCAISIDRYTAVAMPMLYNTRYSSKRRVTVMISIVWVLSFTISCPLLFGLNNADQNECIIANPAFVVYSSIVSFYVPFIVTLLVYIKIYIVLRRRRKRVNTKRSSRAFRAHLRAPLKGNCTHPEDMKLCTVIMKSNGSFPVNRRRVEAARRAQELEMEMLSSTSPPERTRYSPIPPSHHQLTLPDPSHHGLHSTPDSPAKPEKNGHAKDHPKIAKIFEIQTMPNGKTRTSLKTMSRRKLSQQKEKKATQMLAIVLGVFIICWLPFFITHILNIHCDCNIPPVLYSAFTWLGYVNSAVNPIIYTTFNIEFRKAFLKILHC
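D2 cells co-treated with compound plus 50 nM dopamine (EC20) for 90 min at 37 deg C to detect potentiation. Beta-arrestin recruitment was read as enzyme-fragment luminescence after 1 h at ambient temperature. Full response was set by 57 uM dopamine.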
D2 antagonist: antagonizes the human D2 dopamine receptor; HEK293 TREx D2 cells, calcium flux, dopamine EC80; inhibition, % at 10 µM; 340,000 tested, 2% active; AID 485344; in the data active = inhibition above about 30%; inactive = below that, where a call was filed; note: 0% is about no effect
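Antagonism is scored as inhibition of an EC80 dopamine-evoked calcium signal in a force-coupled, tetracycline-inducible HEK293 T-REx D2 line, with compound present 180 s before agonist.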
D2 PAM-2: positively modulates the human D2 dopamine receptor allosterically | AID 485347 | HEK293 T-REx D2, calcium flux, EC20 dopamine potentiation | P14416 | potentiation, % at 10 µM | 340,000 tested, 0.34% active;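 active = potentiation over 3 SD above the plate norm, cut at about 30% in these data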; note: 0% is about no effect
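Cells plated with tetracycline inducer and held overnight at 30 C; calcium dye loaded 30–90 min at room temperature; baseline taken, compound added and read 180 s; EC20 dopamine then added and read 180 s.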
D2 ag-1: D2 dopamine receptor (human) agonism; P14416; HEK293 T-REx D2 cells, calcium flux agonist mode; activation, % at 2 µM; 340,000 tested, 0.53% active; AID 485358;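 active = activation over 3 SD above normal in the single-dose calcium agonist read, cut at about 30% in these data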; note: 0% is about no effect
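Tetracycline-induced HEK293 T-REx cells with force-coupled D2 receptor, plated overnight at 30 C, loaded with no-wash calcium dye. After a 10 s baseline, compound was pin-added and calcium flux read kinetically for 180 s; calcium rises flagged agonists.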
D2 ag-2: agonists of human D2 dopamine receptor (beta-arrestin); P14416; DiscoveRx PathHunter D2 beta-arrestin, luminescence, 90 min; 100% = 57 uM dopamine signal; activation, % (no concentration beside the values); 360,000 tested, 0.084% active; AID 624465; in the data active = activation above about 40%; inconclusive = between about 15% and that limit
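Agonist mode: compounds alone added to overnight-plated D2 PathHunter cells for 90 min at 37 C, with 57 uM final dopamine (EC100) defining full response. Beta-arrestin recruitment detected by chemiluminescent reagent, read after 1 h at ambient temperature.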
D3 arrestin ag: activates human D3 dopamine receptor beta-arrestin recruitment. shares compounds with D2 ag-1. DiscoveRx D3 beta-arrestin cells, luminescence, 90 min. Potency, µM (doses to about 76.9 µM), inactives show at the top dose activation, hits mostly activators. 2,300 tested, 4% active. AID 720506;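 note: potency is the fitted concentration of half-maximal effect; 100% = dopamine control response; nearly all actives have a fitted effect of over 70% in size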
D2 ag-3: D2 receptor agonism, beta-arrestin counterscreen | shares compounds with D2 ag-1 | DiscoveRx PathHunter D2 beta-arrestin, luminescence, 90 min; response scale: percent relative to full dopamine signal | Potency, µM (highest dose often 76.9 µM), for inactives: at the highest dose activation, hits mostly activators | 2,300 tested, 5.9% active | AID 720507; note: potency is the fitted concentration of half-maximal effect; % of control where 0% means no effect; nearly all actives have a fitted effect of over 70% in size
* marks the source's active call; other numbers are inactive results; ? = inconclusive; . = no result shown; ! = not active in a repeat. Unless noted, calls come from the whole dose curve; as a rule, active = well fitted activation curve with a large enough effect; inconclusive = small, poorly fitted or top-dose-only effect; inactive = flat fitted curve, though single readings scatter.

SMILES | D2 PAM-1 | D2 antagonist | D2 PAM-2 | D2 ag-1 | D2 ag-2 | D3 arrestin ag | D2 ag-3
COC(=O)CCC(C)N1CCC(Oc2ccc(C(=O)N3CCCC3)cc2)CC1 (centres undefined) | -20 | 9 | -18 | 52* | -4 | 7% | 6%
Oc1c(CN2CCN(c3ccccn3)CC2)cc(Cl)c2cccnc12 | -63 | 89* | -31 | 83* | -16 | -21% | ?
CN1CCc2c(sc(NC(=O)c3ccc([N+](=O)[O-])o3)c2C(N)=O)C1 | -12 | 29 | -19 | 75* | 1 | -20% | 2%
O=C(CN1CCCN(S(=O)(=O)c2ccc(Br)cc2)CC1)Nc1cccc(C(F)(F)F)c1 | . | . | -3 | 0 | . | . | .
CCCCCCc1cc2cc(-c3nnc(-c4cc(OC)c(OC)c(OC)c4)o3)c(=O)oc2cc1O | -10 | 0 | 7 | 0 | 0 | . | .
COc1cc(CNc2ccc3[nH]c(=O)[nH]c3c2)ccc1OCc1ccccc1F | 7 | -16 | 11 | 1 | 10 | . | .
O=c1ccn(CCc2c[nH]c3ccccc23)c2c1CCCC2 | 3 | 19 | -19 | 43* | 2 | -5% | -1%
Oc1ccc(-c2csc(-c3cccnc3)n2)cc1O | 16 | 4 | -10 | 31* | 6 | 16µM* | 15%
O=C(Cc1csc(Nc2nc(=S)[nH]c3ccccc23)n1)NCCCN1CCN(c2ccccc2F)CC1 | -28 | 67* | -19 | 47* | 13 | 9% | 15%
COCCN=c1scc(-c2ccco2)n1/N=C/c1ccc(O)c(O)c1O | 88* | 77* | -30 | 68* | 70* | 35µM* | 35µM*
Nc1nc(NCc2ccco2)nc(N2CCCC2)c1[N+](=O)[O-] | 1 | 7 | 2 | 2 | 1 | . | .
Cc1ccc(C)n1CCN1CCN(C(=O)c2ccco2)CC1 | -29 | 3 | 7 | 25 | 6 | 4% | 9%
COc1ccccc1N(CC(=O)NCCSCc1ccc(C)cc1)S(=O)(=O)c1ccccc1 | 1 | 25 | 14 | 2 | 4 | -3% | 6%
CC(C)Oc1ccc(CNC(=O)C2CCN(c3nc4ccccc4nc3C(F)(F)F)CC2)cc1 | . | . | -3 | 1 | . | . | .
CC(C)Oc1ccc(C2CC(=O)N(c3ccccc3)C2=O)cc1 (centres undefined) | 22 | . | . | . | -1 | . | .
Cc1ccc(-c2nc(CCNC(=O)C(=O)Nc3ccc(F)cc3F)cs2)cc1 | . | . | 9 | 1 | . | . | .
Cc1cc(C)cc(-n2c(SCC(=O)Nc3ccccc3)nc3c(oc4ccccc43)c2=O)c1 | . | . | 5 | 1 | . | . | .
NC(=O)CSc1nccn1Cc1ccccc1 | -2 | 45* | 1 | 0 | -1 | -2% | -1%
COc1ccc(OCC(O)CNCCOc2ccccc2OC)c(C(C)(C)C)c1 (centres undefined) | -10 | 71* | -21 | 45* | 2 | 22% | 19%
Cc1c2cnn(CC(=O)N3CCN(c4ccc(F)cc4)CC3)c(=O)c2c(C)n1Cc1ccccc1F | . | . | -2 | . | . | . | .
Cc1cc(OCC(O)CN2CCN(c3ccccn3)CC2)cc(C)c1Cl (centres undefined) | 5 | 43* | -17 | 46* | ? | 6.3µM* | ?
CCN1CCN(c2ccc(S(=O)(=O)N3CCOCC3)cc2NC(=O)C(C)Oc2ccc(F)cc2)CC1 (centres undefined) | -7 | 1 | 8 | 0 | 4 | -11% | -2%
C[C@@H]1O[C@@H](O[C@H]2[C@H](O)[C@@H](O)[C@H](Oc3c(-c4ccc(O)c(O)c4)oc4cc(O)cc(O)c4c3=O)O[C@@H]2CO)[C@H](O)[C@H](O)[C@H]1O | -1 | -17 | 10 | -1 | -1 | 0% | 4%
CCCCN1C(N)=NC[C@@H]1Cc1ccc(O)cc1 | -5 | -13 | 8 | 0 | 0 | . | .
COC(=O)c1ccc(S(=O)(=O)NCCSc2nnc3c4ccccc4n(C)c3n2)cc1 | -8 | 28 | 6 | -1 | -1 | 17% | 9%
SMILES | D2 PAM-1 | D2 antagonist | D2 PAM-2 | D2 ag-1 | D2 ag-2 | D3 arrestin ag | D2 ag-3
CCOc1cc(-c2c(C)c(CC)nc(N)c2C#N)ccc1O | 4 | 5 | -11 | 24 | ? | 3% | ?
CCC(=O)c1ccc(OCC(O)CN2CCN(c3ccc(F)cc3)CC2)cc1 (centres undefined) | -8 | 31* | -6 | 7 | 0 | ? | 18%
O=C(CNS(=O)(=O)c1ccccc1)OCc1cccc([N+](=O)[O-])c1 | -21 | -18 | -18 | 41* | -1 | -1% | 0%
O=C1CC(c2ccccc2)Sc2ccccc2N1Cc1ccc(F)cc1 (centres undefined) | . | . | 15 | 1 | . | . | .
CCOc1ccc(Nc2nc(N)nc(CN3CCN(c4ccccc4F)CC3)n2)cc1 | -3 | 33* | -18 | 48* | 8 | 15% | ?
O=C(c1cccc(C(=O)N(c2ccccn2)C2CCCCC2)c1)N(c1ccccn1)C1CCCCC1 | 2 | 62* | -27 | 70* | ? | -4% | ?
CNC(=S)Nc1cc2oc3ccccc3c2cc1OC | 7 | 14 | -19 | 57* | 2 | -2% | 16%
CC1CCCN(CCCOc2ccc(Cl)cc2Br)C1 (centres undefined) | -40 | -4 | -23 | 0 | -3 | . | .
COc1cc(NC(=O)CCc2nnc3ccc(NCc4ccco4)nn23)cc(OC)c1 | 0 | 4 | 1 | 52* | -1 | 11% | 15%
COc1cc(/C=C/C(=O)OCC(=O)Nc2cc(C)c(C)cc2[N+](=O)[O-])ccc1O | -8 | 22 | 9 | -1 | 0 | -4% | -2%
CCN(CC)C(=O)CSc1nc2c(c(=O)n(C)c(=O)n2C)n1Cc1ccccc1 | . | . | 10 | 1 | . | . | .
O=C(CSc1nnc(COc2ccccc2)o1)Nc1cc(C(F)(F)F)ccc1Cl | . | . | -35 | . | . | . | .
CC1(C)C(C=C(Cl)Cl)C1C(=O)N1CCN(Cc2ccccc2)CC1 (centres undefined) | ? | 78* | -23 | 70* | ? | ? | 18µM*
COc1cc2[nH]cc(C(=O)NCc3ccccc3)c(=O)c2cc1OC | -4 | 10 | 15 | 1 | 5 | . | .
O=C(Nc1ccccc1)/C(=C/c1ccc(O)cc1)NC(=O)c1ccco1 | -1 | -2 | 8 | 0 | 4 | . | .
O=C(COc1ccc(Br)cc1)NNC(=O)c1ccc(-n2cncn2)c([N+](=O)[O-])c1 | 5 | 18 | 2 | 0 | -3 | 29% | 2%
